Details in all cases: mRNA level, 48 h; actives raise or lower the signal
Read-out in test [1]: Insulin Like Growth Factor 1 (IGF1), IGF1 (gene 3479)
Briefly: LTEA_HepaRG_IGF1: Life Technologies and Expression Analysis (LTEA) Assay for Insulin Like Growth Factor 1 (IGF1) using HepaRG (AID 2283506). The procedure, abridged:
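Endpoint: IGF1 mRNA change by qRT-PCR, housekeeping-normalized, fitted bidirectionally relative to 0.5% DMSO vehicle. Human HepaRG cells were treated 48 h in serum-free induction medium, eight half-log concentrations topping at 100 uM.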

Read-out in test [2]: Intercellular Adhesion Molecule 1 (ICAM1), ICAM1 (gene 3383)
As to the kind of experiment: LTEA_HepaRG_ICAM1: Life Technologies and Expression Analysis (LTEA) Assay for Intercellular Adhesion Molecule 1 (ICAM1) using HepaRG (AID 2283507). The procedure, abridged: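 HepaRG, 48 h exposure, 8-pt half-log series from 100 uM, 0.5% DMSO vehicle, duplicates. Readout: TaqMan qRT-PCR mRNA, housekeeping-normalized (ACTB/GAPDH/POLR2A). Bidirectional curve fit vs DMSO baseline.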

Read-out in test [3]: Insulin-like growth factor-binding protein 1 (IGFBP1), IGFBP1 (gene 3484)
Briefly: LTEA_HepaRG_IGFBP1: Life Technologies and Expression Analysis (LTEA) Assay for Insulin-like growth factor-binding protein 1 (IGFBP1) using HepaRG (AID 2283508). The method, boiled down:
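qRT-PCR mRNA read-out (TaqMan, Fluidigm array), normalised to three housekeeping genes; HepaRG cells, 48 h exposure, 8-pt half-log series from 100 uM, 0.5% DMSO vehicle; bidirectional curve fit vs DMSO baseline.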

Read-out in test [4]: Interleukin 6 (IL6), IL6 (gene 3569)
Briefly: LTEA_HepaRG_IL6: Life Technologies and Expression Analysis (LTEA) Assay for Interleukin 6 (IL6) using HepaRG (AID 2283509). The procedure, abridged: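 qRT-PCR read-out of IL6 transcript, normalized to three housekeeping genes, after 48 h chemical exposure of HepaRG cells; 8-point half-log series, top 100 uM, 0.5% DMSO vehicle. Bidirectional curve fitting against DMSO baseline.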

Read-out in test [5]: Interleukin 6 Receptor (IL6R), IL6R (gene 3570)
Briefly: LTEA_HepaRG_IL6R: Life Technologies and Expression Analysis (LTEA) Assay for Interleukin 6 Receptor (IL6R) using HepaRG (AID 2283510).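 As to AC50: differentiated human HepaRG liver cells in serum-free induction medium.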 The method, boiled down: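 In this HepaRG screen, test chemicals act on cells for 48 h at up to 100 uM (eight half-log points, duplicate wells). IL6R expression is quantified by qRT-PCR after normalization to ACTB, GAPDH and POLR2A, with DMSO as baseline.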

Read-out in test [6]: Keratin 19 (KRT19), KRT19 (gene 3880)
As to the kind of experiment: LTEA_HepaRG_KRT19: Life Technologies and Expression Analysis (LTEA) Assay for Keratin 19 (KRT19) using HepaRG (AID 2283512). The procedure, abridged:
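HepaRG, 48 h chemical exposure, 8-pt half-log CRC from 100 uM, 0.5% DMSO vehicle, duplicates. Readout: TaqMan qRT-PCR of KRT19 mRNA, housekeeping-normalized (ACTB/GAPDH/POLR2A). Bidirectional fit vs DMSO baseline.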

Read-out in test [7]: JUN Transcription Factor, JUN (gene 3725)
Briefly: LTEA_HepaRG_JUN: Life Technologies and Expression Analysis (LTEA) Assay for JUN Transcription Factor using HepaRG (AID 2283513). The method, boiled down:
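Gene-expression endpoint: JUN mRNA (qRT-PCR, normalized to three reference genes) in HepaRG cultures treated 48 h with chemicals, duplicate wells, 100 uM maximum with half-log dilutions; bidirectional fitting relative to 0.5% DMSO.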

Read-out in test [8]: Lipase C (LIPC), LIPC (gene 3990)
As to the kind of experiment: LTEA_HepaRG_LIPC: Life Technologies and Expression Analysis (LTEA) Assay for Lipase C (LIPC) using HepaRG (AID 2283514). The procedure, abridged:
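HepaRG, 48 h exposure, 8-pt half-log series from 100 uM in 0.5% DMSO, duplicates. Readout: LIPC mRNA by Fluidigm qRT-PCR, housekeeping-normalized (ACTB/GAPDH/POLR2A). Gain or loss fitted bidirectionally against DMSO baseline.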

Read-out in test [9]: Lipoprotein lipase (LPL), LPL (gene 4023)
Briefly: LTEA_HepaRG_LPL: Life Technologies and Expression Analysis (LTEA) Assay for Lipoprotein lipase (LPL) using HepaRG (AID 2283515). The method, boiled down:
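HepaRG, 48 h exposure, 8-pt half-log dilutions from 100 uM, 0.5% DMSO vehicle, duplicates; qRT-PCR (Fluidigm array) of LPL mRNA vs housekeeping genes; bidirectional curve fit relative to DMSO baseline.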

Read-out in test [10]: Potassium channel subfamily K member 1 (KCNK1), KCNK1 (gene 3775)
Briefly: LTEA_HepaRG_KCNK1: Life Technologies and Expression Analysis (LTEA) Assay for Potassium channel subfamily K member 1 (KCNK1) using HepaRG (AID 2283511). The procedure, abridged:
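HepaRG, 48 h exposure, 8-pt half-log series top 100 uM, 0.5% DMSO vehicle, duplicates. Readout: KCNK1 transcript by qRT-PCR (Fluidigm array), housekeeping-normalized; bidirectional curve fit relative to DMSO baseline.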

Active and inactive are the calls of the source. The calls were made as follows: active = hit-call score of the fitted dose curve at least 0.9, where 1 is the maximum; inactive = score below 0.9.

For the compound `Cc1ccccc1CO[C@@H]1C[C@@]2(C(C)C)CC[C@]1(C)O2`, the compound was classed as inactive in test [1], in [2], in test [3], in test [4], in test [5] and in test [6]. Further, the compound was classed as inactive in test [7], in [8] and in [9].
As to `CCC(C)c1cc([N+](=O)[O-])cc([N+](=O)[O-])c1O` (centres undefined), the AC50 – broadly, the concentration at which the activity in the assay is half-maximal – in test [1] is 1.24 µM (active); in test [3], 4.09 µM (active); in [4], 4.95 µM (active); in [6], 2.53 µM (active); in test [8], 1.83 µM (active); in [9] it was 0.758 µM (active). For the same compound, the call in test [2], in [5] and in [7] was inactive.
On to `Clc1ccc(C(Cl)(Cl)Cl)cc1`, for which the compound was classed as inactive in [1], in test [2], in [3], in [4], in test [5] and in test [6]. Moreover, the result in test [7], in test [8] and in test [9] was inactive.
On to `O=C(O)C(F)(F)C(F)(F)C(F)(F)C(F)(F)C(F)(F)C(F)(F)C(F)(F)C(F)(F)C(F)(F)F`, for which the AC50 in [1] is 31.2 µM (active); in test [2], 22.7 µM (active); in test [3], 27.9 µM (active); in [4], 71.7 µM (active); in [7], 50 µM (active); in [8], 21.1 µM (active). Besides, the AC50 in test [9] was 89.2 µM (active). Besides, the call in [5] and in [6] was inactive.
Turning to `CC(C)(O)C(=O)Nc1ccc([N+](=O)[O-])c(C(F)(F)F)c1`, the AC50 in test [1] was 0.0443 µM (active); in [2] it was 0.0402 µM (active); in test [3], 0.0432 µM (active); in test [7], 0.0328 µM (active); in test [8] it was 0.0399 µM (active). Further, the compound was classed as inactive in [4], in test [5], in test [6] and in test [9].
With `Clc1ccc(Cl)cc1`, the result in test [1], in test [2], in [3], in [4], in test [5] and in test [6] was inactive. Moreover, the call in test [7], in test [8] and in [9] was inactive.
Turning to `Oc1ccc(Cl)cc1Cl`, the compound was called inactive in test [1], in [2], in test [3], in test [4], in test [5] and in test [6]. Further, the outcome in test [7], in test [8] and in [9] was inactive.
Regarding `Cc1cccc([N+](=O)[O-])c1`, the outcome in [1], in [2], in [3], in [4], in test [5] and in test [6] was inactive. For the same compound, the call in test [7], in test [8] and in test [9] was inactive.
For `ClC(Cl)=C(c1ccc(Cl)cc1)c1ccc(Cl)cc1`, the AC50 in test [1] was 50 µM (active). For the same compound, the compound was classed as inactive in test [2], in test [3], in [4], in test [5], in test [6] and in test [7]. Also, the compound was classed as inactive in test [8] and in test [9].
For the compound `CC(c1ccc(O)cc1)(c1ccc(O)cc1)c1ccc(O)cc1`, the AC50 in [1] is 92 µM (active); in test [2] it was 33.4 µM (active); in [3] it was 18.8 µM (active); in [4], 80.8 µM (active); in test [5], 72.7 µM (active); in [6], 50 µM (active). Besides, the AC50 in test [7] was 82.9 µM (active); in test [9] it was 68.6 µM (active). In test [8], the compound was called inactive.
For `CC(C)C(=O)OCC(C)(C)C(OC(=O)C(C)C)C(C)C` (centres undefined), the call in test [1], in test [2], in test [3], in [4], in test [5] and in test [6] was inactive. For the same compound, the outcome in [7], in [8] and in test [9] was inactive.
For `Cc1cc(-c2ccc(N)c(C)c2)ccc1N`, the call in test [1], in test [2], in [3], in [4], in [5] and in test [7] was inactive. The compound was classed as inactive in test [8]. Besides, the AC50 was 30.8 µM (active) in test [6] and 50 µM (active) in test [9].
For the compound `COc1ccc(O)c(C(C)(C)C)c1`, the result in test [1], in [2], in test [3], in test [4], in test [5] and in test [6] was inactive. Moreover, the call in [7], in [8] and in [9] was inactive.
Regarding `c1ccc(-c2ccccc2)cc1`, the result in [1], in test [2], in [3], in test [4], in test [5] and in test [6] was inactive. Further, the compound was called inactive in test [7], in [8] and in test [9].
In the case of `CCCCCCOC(=O)c1ccccc1C(=O)OCCCCCC`, the call in test [1], in test [2], in test [3], in test [4], in test [5] and in [6] was inactive. The result in test [7], in test [8] and in [9] was inactive.
In the case of `Cc1ccccc1O`, the compound was classed as inactive in [1], in [2], in [3], in test [4], in test [5] and in [6]. Besides, the result in [7], in test [8] and in [9] was inactive.
`CCCN(CCC)N=O`: the call in test [1], in test [2], in [3], in test [4], in test [5] and in [6] was inactive. Further, the compound was classed as inactive in test [7], in test [8] and in test [9].
On to `CCC(=O)O[C@H]1CC[C@H]2[C@@H]3CCC4=CC(=O)CC[C@]4(C)[C@H]3CC[C@]12C`, for which the call in [1], in test [2], in [3], in test [5], in test [6] and in [7] was inactive. Besides, the call in test [8] and in [9] was inactive. The AC50 in [4] is 33.1 µM (active).
For `CCOCCOC(C)=O`, the compound was called inactive in test [1], in [2], in test [3], in test [4], in test [5] and in [6]. The result in test [7], in test [8] and in test [9] was inactive.
Take `O=C(NC(=O)c1cc(F)c(F)cc1Cl)Nc1cc(F)ccc1N1CCC(C(=O)O)CC1`: the compound was classed as inactive in test [1], in [2], in test [3], in test [4], in test [5] and in test [6]. The call in test [7], in test [8] and in test [9] was inactive.
Take `CCCCCCCCCc1ccc(O)cc1`: the call in test [1], in [2], in test [3], in test [4], in test [5] and in [6] was inactive. Also, the result in test [7], in test [8] and in test [9] was inactive.
As to `Oc1c(Cl)c(Cl)c(Cl)c(Cl)c1Cl`, the AC50 is 6.52 µM (active) in test [1]; 7.05 µM (active) in test [3]; 5.66 µM (active) in test [5]; 34.5 µM (active) in [10]; 6.33 µM (active) in [6]; 4.24 µM (active) in test [8]. The AC50 in test [9] is 5.08 µM (active). Moreover, the outcome in test [2] and in [7] was inactive.
`C1CC2OC2CC1C1CO1` (centres undefined): the result in [1], in test [2], in test [3], in [4], in test [5] and in [6] was inactive. Moreover, the result in [7], in test [8] and in [9] was inactive.
Take `Cc1ccccc1[N+](=O)[O-]`: the compound was called inactive in test [1], in [2], in test [3], in test [4], in test [5] and in test [6]. The result in [7], in [8] and in [9] was inactive.
Consider `CCC(C)(CC)c1cc(NC(=O)c2c(OC)cccc2OC)on1`, for which the AC50 in [1] was 1.79 µM (active); in [3], 50 µM (active). Also, the result in test [2], in test [4], in test [5], in [7], in test [8] and in test [9] was inactive.

(Values after PubChem BioAssay (EPA / NIEHS).)
